From PubChem BioAssay (NCATS)
Inconclusive results are not listed. The source made the active and inactive calls. Calls follow the shape of the dose curve; as a rule, active = well fitted curve in the direction sought with a large enough effect; inconclusive = small, poorly fitted or top-dose-only effect, or another doubt; inactive = no such curve, though single readings can be large; an effect the other way counts as inactive or inconclusive.

Key:
[1] = qHTS assay for measurement of the activity of small molecule inhibitors on Zika virus induced Caspase-3 activity in human iPSC derived neural progenitor cells (hNPCs) (AID 1224857); also: % of control where 0% means no effect; nearly all actives have a fitted effect of over 65% in size
In short: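 After overnight (16–20 h) culture at 350 cells/well, hNPCs get compound, then ZIKV 2 FFU/cell one hour later. Six hours on, Caspase-Glo 3/7 is added and luminescence measured.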

[2] = qHTS assay for measurement of the activity of small molecule inhibitors on Zika virus induced Caspase-3 activity in human astrocytoma cells (AID 1224859);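 also: plate controls were ZIKV-infected untreated cells for no effect and uninfected cells for full effect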
In short: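 Inhibition of Zika-induced caspase-3/7 activity: SNB-19 cells, 1 h compound pretreatment, ZIKV 2 FFU/cell for 6 h at 37 C, Caspase-Glo luminescence read-out.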

[3] = qHTS assay to identify small molecule inhibitors of chordoma cells - UCH-1 (AID 1259355); also: % is scaled to controls: 0 for no effect and ±100 for the full control effect; nearly all actives have a fitted effect of over 55% in size
In short: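 800 cells/well, overnight attach; compounds pinned at 15 concs, then auranofin/camptothecin/doxorubicin/rubitecan/topotecan combo added; 48hr 37 C, 5% CO2; CellTiter-Glo, 30min RT, luminescence.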

Measured: activity change, negative = inhibition

Cn1cc(C(=O)[C@@H]2CCc3nc[nH]c3C2)c2ccccc21
inactive: all assays above

O=C(O)c1cc(=O)c2ccccc2o1
inactive: all assays above

CCCNC(C)(C)COC(=O)c1ccccc1
inactive: all assays above

CCOC(=O)[C@H](CCc1ccccc1)N[C@@H](C)C(=O)N1Cc2cc(OC)c(OC)cc2C[C@H]1C(=O)O
inactive: all assays above

COC(=O)c1ccc(O)cc1
inactive: all assays above

c1ccc2[nH]ccc2c1
inactive: all assays above

C[C@H]1COc2c(C3(N)CC3)c(F)cc3c(=O)c(C(=O)O)cn1c23
inactive: all assays above

CC(=O)[C@@]1(O)CC[C@H]2[C@@H]3C[C@H](C)C4=CC(=O)C=C[C@]4(C)[C@@]3(F)[C@@H](O)C[C@@]21C
inactive: all assays above

Cn1c([N+](=O)[O-])cnc1COC(N)=O
inactive: all assays above

C[C@@H]1CCC[C@H](C)N1
inactive: all assays above

N[C@@H](Cc1ccc(O)cc1)C(=O)O
inactive: [1] 4.45% [at 9.06 µM] | [2] -11% [at 9.06 µM] | [3]

CC(CSC(=O)c1ccccc1)C(=O)N1C[C@@H](Sc2ccccc2)C[C@H]1C(=O)O (some centres undefined)
inactive: all assays above

Nc1ncnc(Nc2ccccc2)n1
inactive: all assays above

CN1CC(=O)NC1=N
inactive: all assays above

O=C(c1ccccc1)C(O)c1ccccc1 (centres undefined)
inactive: all assays above

CC(=O)SC[C@@H](Cc1ccccc1)C(=O)NCC(=O)OCc1ccccc1
inactive: all assays above

CCN[C@H]1CN(CCCOC)S(=O)(=O)c2sc(S(N)(=O)=O)cc21
inactive: all assays above

Cn1c(=O)c2c(ncn2CCO)n(C)c1=O
inactive: all assays above

CC[C@]12CCCN3CCc4c(n(c5ccccc45)[C@@](O)(C(=O)OC)C1)[C@@H]32
inactive: all assays above

CC(=O)Oc1cccc(C)c1
inactive: all assays above

Cc1ccc(C(C)C)c(O)c1
inactive: all assays above

CCOC(=O)c1cccnc1
inactive: all assays above

Cc1ccsc1C(=CCCN1CCC[C@@H](C(=O)O)C1)c1sccc1C
inactive: all assays above

CN(C(=O)c1c(O)c2ccccc2n(C)c1=O)c1ccccc1
inactive: all assays above

NC(=O)CCCCC1CCSS1 (centres undefined)
inactive: all assays above

OCC(O)CS (centres undefined)
inactive: all assays above

NS(=O)(=O)c1cc(-c2nn[nH]n2)c(NCc2cccs2)cc1Cl
inactive: all assays above

CC(C)(C)NCC(O)COc1cccc2c1CCC(=O)N2 (centres undefined)
inactive: all assays above

CCCCCCCC(=O)OCC(COC(=O)CCCCCCC)OC(=O)CCCCCCC
inactive: all assays above

Cc1c(I)c(=O)n(-c2ccccc2)n1C
inactive: all assays above

Cc1ccc2c(c1)c1c3n2CCNC3CCC1 (centres undefined)
inactive: all assays above

CCOC(=O)OC(C)OC(=O)[C@@H]1N2C(=O)[C@@H](NC(=O)[C@H](N)c3ccccc3)[C@H]2SC1(C)C (some centres undefined)
inactive: all assays above

O=c1[nH]c(=O)n([C@H]2C[C@H](O)[C@@H](CO)O2)cc1I
inactive: all assays above

O=C(O)CNC(=O)c1ccccc1I
inactive: all assays above

NS(=O)(=O)c1cc2c(cc1C(F)(F)F)NCNS2(=O)=O
inactive: all assays above

O=C(Cn1ccnc1[N+](=O)[O-])NCc1ccccc1
inactive: all assays above

NS(=O)(=O)c1ccc(NC(=O)CCC(=O)O)cc1
inactive: all assays above

CCN(CC)S(=O)(=O)c1ccc(C(=O)O)cc1
inactive: all assays above

O=C(O)Cc1ccc(CCNS(=O)(=O)c2ccc(Cl)cc2)cc1
inactive: all assays above

OCCN1C[C@H](O)[C@@H](O)[C@H](O)[C@H]1CO
inactive: all assays above

O=C(/C=C/c1ccccc1)OCc1ccccc1
inactive: all assays above

CN1CCN(C(=O)C2CCCCC2)CC1
inactive: all assays above

CCCCCCCCCCC(CO)CCCCCCCC (centres undefined)
inactive: all assays above

CC(=O)N1C[C@H](O)C[C@H]1C(=O)O
inactive: all assays above

CCCCCOC(=O)Nc1nc(=O)n([C@@H]2O[C@H](C)[C@@H](O)[C@H]2O)cc1F
inactive: all assays above

C/C(=C(\CCO)SS/C(CCO)=C(\C)N(C=O)Cc1cnc(C)nc1N)N(C=O)Cc1cnc(C)nc1N
inactive: all assays above

COC(=O)N/N=C/c1c[n+]([O-])c2ccccc2[n+]1[O-]
inactive: all assays above

CCN(CC)C(=O)c1cccc(C)c1
inactive: all assays above

CC(N)CCCC(C)(C)O (centres undefined)
inactive: all assays above

COC(=O)c1ccccc1C(=O)c1ccc(OCCN2CCCCC2)cc1
inactive: all assays above

O=C(O)c1ccc(OCCCOc2ccc(C(=O)O)cc2)cc1
inactive: all assays above

CC1CCN(CCCC(=O)c2ccc(F)cc2)CC1
inactive: all assays above

C[C@]1(Cn2ccnn2)[C@H](C(=O)O)N2C(=O)C[C@H]2S1(=O)=O
inactive: all assays above

CC(=O)Oc1cccc(O)c1
inactive: all assays above

O=C1CC[C@@H](C(=O)O)N1
inactive: all assays above

CCOc1cc(NC(C)=O)ccc1C(=O)OC
inactive: all assays above

CC(=O)OCC(=O)[C@@]1(O)CC[C@H]2[C@@H]3CCC4=CC(=O)C=C[C@]4(C)[C@@]3(F)[C@@H](O)C[C@@]21C
inactive: all assays above

NC(=O)N[C@@H](CCC(=O)O)C(=O)O
inactive: all assays above

Cc1c(Cn2ccnc2)c2ccccc2n1CCC(=O)O
inactive: all assays above

COc1ccccc1OC(=O)Oc1ccccc1OC
inactive: all assays above

CCCOC(=O)c1ccc(N)cc1
inactive: all assays above

Cc1c(C)c2c(c(C)c1OC(=O)c1cccnc1)CC[C@@](C)(CCC[C@H](C)CCC[C@H](C)CCCC(C)C)O2
inactive: all assays above

O=C(O)/C=C/c1ccc(Cn2ccnc2)cc1
inactive: all assays above

COc1ccc(Cc2cnc(N)nc2N)cc1OC
inactive: all assays above

Cc1onc(-c2ccccc2)c1-c1ccc(S(N)(=O)=O)cc1
inactive: all assays above

NNc1nnc(NN)c2ccccc12
inactive: all assays above

CCC(C)(CN(C)C)OC(=O)c1ccccc1 (centres undefined)
inactive: all assays above

CN1CCCN=C1COC(=O)C(O)(c1ccccc1)C1CCCCC1 (centres undefined)
inactive: all assays above

O=C(CN1CCNCC1)NC1CCCCC1
inactive: all assays above

COc1ccc(O)cc1
inactive: all assays above

NC(N)=NCCN1CCCCCCC1
inactive: [1] 6.93% [at 0.568 µM] | [2] -3.82% [at 0.568 µM] | [3]

C/C=C1\[C@H]2C=C(C)C[C@]1(N)c1ccc(=O)[nH]c1C2
inactive: all assays above

CCCCCCCC(=O)OCC(O)CO (centres undefined)
inactive: all assays above

Cc1cccc(C(=O)O)c1O
inactive: all assays above

Nc1ccc(C(=O)Oc2ccccc2)c(O)c1
inactive: all assays above

CO[C@@]1(NC(=O)C(C(=O)O)c2ccc(O)cc2)C(=O)N2C(C(=O)O)=C(CSc3nnnn3C)CO[C@@H]21 (some centres undefined)
inactive: all assays above

O=C1c2ccccc2S(=O)(=O)N1CCCCN1CCN(c2ncccn2)CC1
inactive: all assays above

C[N+]1(C)CCCC(OC(=O)C(O)(c2ccccc2)c2ccccc2)C1 (centres undefined)
inactive: all assays above

Cc1[nH]c(C)c(Cl)c(=O)c1Cl
inactive: all assays above

O=C1C(c2[nH]c3ccccc3c2O)=Nc2ccccc21
inactive: all assays above

CC(=O)Nc1cccc(O)c1
inactive: all assays above

COc1ccc(C(=O)N2CCN(CC(=O)N3CCOCC3)CC2)cc1
inactive: all assays above

CC1CCc2cc(F)cc3c(=O)c(C(=O)O)cn1c23 (centres undefined)
inactive: all assays above

Nc1ccncc1N
inactive: all assays above

CN(C/C=C/C#CC(C)(C)C)Cc1cccc2ccccc12
inactive: all assays above

OCc1ccc(Cl)cc1Cl
inactive: all assays above

COc1nccnc1NS(=O)(=O)c1ccc(N)cc1
inactive: all assays above

CCCC(O)C(CC)CO (centres undefined)
inactive: all assays above

C=CCN1C[C@H](C(=O)N(CCCN(C)C)C(=O)NCC)C[C@@H]2c3cccc4[nH]cc(c34)C[C@H]21
inactive: all assays above

O=C(O)COC(=O)Cc1ccccc1Nc1c(Cl)cccc1Cl
inactive: all assays above

CC(C)=CCC[C@@](C)(O)[C@H]1CC=C(C)CC1
inactive: all assays above

C[C@@H](c1ncncc1F)C(O)(Cn1cncn1)c1ccc(F)cc1F (some centres undefined)
inactive: all assays above

CC(C)=CCC/C(C)=C/CO
inactive: all assays above
